Here are results for 4 compounds from PubChem BioAssay (EPA / NIEHS).

The target in assay [1] is Transcription factor E2F1 (Homo sapiens) (UniProt Q01094). The assay can be described thus: ATG_E2F_CIS: Attagene CIS-FACTORIAL HepG2 Assay for human E2F Transcription Factor 1 (AID 2282935). Particulars: HepG2 Attagene cis-reporter, E2F reporter RNA transcripts; actives raise or lower the signal. In short, it runs like this:
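Transient MRTU transfection of HepG2; 24 h compound exposure; RNA → oligo(dT) RT → PCR → FAM label → HpaI cut → CE fluorescence. Gain/loss of signal fit against DMSO.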

Assay [2] is described as follows: ATG_E_Box_CIS: Attagene CIS-FACTORIAL HepG2 Assay for human Enhancer Box (E-box) (AID 2282936). Particulars: HepG2 E-box cis-reporter transcription, actives raise or lower the signal. In short, it runs like this:
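Transiently transfected HepG2, endogenous TF-driven reporters, 24 h dosing. Readout: RT-PCR plus capillary electrophoresis of fluorescent reporter fragments. Gain or loss of signal fitted bidirectionally against DMSO baseline.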

Assay [3] in a line: ATG_M_61_CIS: Attagene CIS-FACTORIAL HepG2 Assay for M61 Transcription Factor (Internal Marker) (AID 2282937). Particulars: HepG2 Attagene CIS-FACTORIAL M61 internal marker reporter; actives raise or lower the signal. In short, it runs like this:
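Transfect HepG2 with MRTUs; dose 24 h; isolate RNA; reverse-transcribe with DNase I treatment; PCR-amplify, FAM-label and cut with HpaI for 2 h at 37 C; resolve by CE. Bidirectional fitting against DMSO.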

The nature of assay [4]: ATG_EGR_CIS: Attagene CIS-FACTORIAL HepG2 Assay for human Early Growth Response 1 (EGR1) (AID 2282938). Particulars: HepG2 Attagene CIS-FACTORIAL EGR reporter mRNA; actives raise or lower the signal. In short, it runs like this: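 After a 24 h treatment of transiently transfected HepG2 cells, total RNA was reverse-transcribed and reporter sequences PCR-amplified, labelled and run on capillary electrophoresis. Reporters sit under cis-regulatory promoters sensing endogenous factors.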

The nature of assay [5]: ATG_ERE_CIS: Attagene CIS-FACTORIAL HepG2 Assay for Estrogen Response Element (ERE) (AID 2282940). To be noted: HepG2 ERE cis-reporter, Attagene RNA transcript; actives raise or lower the signal. The method in brief: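 HepG2, transient cis-reporter units, 24 h exposure. RNA isolated, oligo(dT) RT, reporter-specific PCR, FAM extension, HpaI cut, CE detection. Gain/loss-of-signal vs DMSO.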

Assay [6] in a line: ATG_Ets_CIS: Attagene CIS-FACTORIAL HepG2 Assay for human Erythroblast Transformation Specific (ETS) (AID 2282941). Particulars: HepG2 ETS cis-reporter transcription, actives raise or lower the signal. The method in brief: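 Endogenous transcription factor activity read as reporter mRNA via RT-PCR and capillary electrophoresis, with gain or loss fitted bidirectionally against DMSO. Human HepG2 liver cells, transiently transfected CIS reporter constructs, 24 h exposure.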

In assay [7] the target is Hepatocyte nuclear factor 3-beta (Homo sapiens) (UniProt Q9Y261). The assay can be described thus: ATG_FoxA2_CIS: Attagene CIS-FACTORIAL HepG2 Assay for human Forkhead box A2 (FOXA2) (AID 2282942). To be noted: HepG2 cis-reporter transcription factor activity, 24 h; actives raise or lower the signal. In short, it runs like this: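 24 h dosing of HepG2 bearing cis-reporter constructs; mRNA readout by RT-PCR/CE fluorescence; bidirectional fit, DMSO baseline.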

A short description of assay [8]: ATG_FoxO_CIS: Attagene CIS-FACTORIAL HepG2 Assay for human Forkhead box O (FoxO) (AID 2282943). Particulars: HepG2 Attagene cis-reporter, FoxO element, mRNA; actives raise or lower the signal. The method in brief: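 Transfected HepG2 reporter cells exposed to test chemical for 24 h; reporter RNA measured by reverse transcription, PCR and fluorescent capillary electrophoresis; curves fitted for increases and decreases against DMSO.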

Assay [9] is described as follows: ATG_GATA_CIS: Attagene CIS-FACTORIAL HepG2 Assay for human GATA Binding Protein (AID 2282944). To be noted: HepG2 GATA cis-element reporter, Attagene multiplex mRNA; actives raise or lower the signal. In short, it runs like this:
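DMSO serves as negative control and baseline for bidirectional fitting of reporter mRNA changes. HepG2 cells bearing transiently transfected cis-promoter reporters were exposed 24 h; transcripts detected via RT-PCR and capillary electrophoresis.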

The nature of assay [10]: ATG_GLI_CIS: Attagene CIS-FACTORIAL HepG2 Assay for human Zinc Finger Protein GLI1 (AID 2282945). To be noted: HepG2, Attagene cis-factorial reporter mRNA, GLI element; actives raise or lower the signal. The method in brief:
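Transiently transfected HepG2 cells report endogenous transcription factor activity via cis-element-driven reporter units. After 24 h compound exposure, reporter mRNA was measured by RT-PCR with capillary electrophoresis; bidirectional fitting against DMSO baseline.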

Assay [11] is described as follows: ATG_GRE_CIS: Attagene CIS-FACTORIAL HepG2 Assay for human Glucocorticoid Response Elements (GRE) (AID 2282947). Particulars: HepG2 GRE cis-reporter, Attagene multiplex mRNA; actives raise or lower the signal. In short, it runs like this: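 Read-out: fluorescent reporter-transcript fragments separated by capillary electrophoresis after RT-PCR. Transiently transfected HepG2 cells carrying cis-element-driven reporter units were dosed for 24 h; gain or loss of signal fitted against DMSO control.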

Assay [12] in a line: ATG_ISRE_CIS: Attagene CIS-FACTORIAL HepG2 Assay for human Interferon Regulatory Factor 1 (IRF1) binding to an Interferon-Stimulated Response Element (ISRE) (AID 2282948). Particulars: HepG2 ISRE cis-reporter (Attagene), mRNA transcription readout; actives raise or lower the signal. In short, it runs like this:
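Endogenous transcription factor activity read as reporter transcript abundance via RT-PCR and capillary electrophoresis. HepG2 cells transiently transfected, 24 h chemical exposure. Gain or loss fitted against DMSO baseline.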

Assay [13] is described as follows: ATG_M_32_CIS: Attagene CIS-FACTORIAL HepG2 Assay for M32 Transcription Factor (Internal Marker) (AID 2282949).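 Also: background control marker of the multiplexed CIS panel rather than a real target.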 Particulars: HepG2 Attagene cis-factorial M32 reporter, mRNA; actives raise or lower the signal. The method in brief: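 Transient MRTU transfection of HepG2; 24 h compound treatment; TriZol RNA, oligo(dT) RT, reporter PCR, 6-FAM primer extension, HpaI cut, CE. Gain/loss of signal vs DMSO.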

The nature of assay [14]: ATG_M_06_CIS: Attagene CIS-FACTORIAL HepG2 Assay for M06 Transcription Factor (Internal Marker) (AID 2282950). To be noted: HepG2 Attagene CIS-FACTORIAL M06 internal marker reporter; actives raise or lower the signal. The method in brief: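 Fluorescence-labelled RT-PCR products from cis-promoter reporter units, cut with HpaI and resolved by capillary electrophoresis, give the signal. Cells are human HepG2, dosed for 24 h. Serves as background control, fitted relative to DMSO.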

Assay [15] has as its target Hypoxia-inducible factor 1-alpha (Homo sapiens) (UniProt Q16665). The assay is described as follows: ATG_HIF1a_CIS: Attagene CIS-FACTORIAL HepG2 Assay for human Hypoxia Inducible Factor 1 (HIF1A) (AID 2282951). Particulars: HepG2 Attagene cis-factorial HIF1a reporter transcription; actives raise or lower the signal. In short, it runs like this:
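After 24 h chemical exposure of reporter-transfected HepG2 cells, reporter cDNA was PCR-amplified, labelled by 6-FAM primer extension (2 min 95 C, 20 s 68 C, 10 min 72 C), HpaI-cut (2 h, 37 C) and analysed by CE.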

Assay [16] concerns the target Hepatocyte nuclear factor 6 (Homo sapiens) (UniProt Q9UBC0). The assay is described as follows: ATG_HNF6_CIS: Attagene CIS-FACTORIAL HepG2 Assay for human Hepatocyte Nuclear Factor 6 (HNF6) (AID 2282952). To be noted: HepG2 Attagene cis-factorial HNF6 reporter transcription; actives raise or lower the signal. In short, it runs like this: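 Twenty-four-hour chemical treatment of reporter-transfected HepG2 cells precedes RNA isolation, DNase-treated reverse transcription and PCR of reporter sequences. Labelled fragments are sized by capillary electrophoresis and fitted bidirectionally versus DMSO.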

Assay [17] can be described thus: ATG_MRE_CIS: Attagene CIS-FACTORIAL HepG2 Assay for human Metal Responsive Element (MRE) (AID 2282954). To be noted: HepG2 MRE cis-reporter transcription, Attagene multiplex; actives raise or lower the signal. In short, it runs like this: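 RT-PCR/capillary electrophoresis readout of reporter mRNA, 24 h post-dosing, in HepG2 cells transfected with multiplexed cis-regulated reporter constructs. Gain or loss of signal fitted bidirectionally against DMSO baseline.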

Assay [18] in a line: ATG_M_19_CIS: Attagene CIS-FACTORIAL HepG2 Assay for M19 Transcription Factor (Internal Marker) (AID 2282939). Particulars: HepG2 Attagene CIS-FACTORIAL M19 internal marker reporter; actives raise or lower the signal. In short, it runs like this: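 Following a 24 h exposure, RNA from transfected HepG2 cells was reverse-transcribed, PCR-amplified with reporter-specific primers, end-labelled with 6-FAM and HpaI-digested before capillary separation. Values represent gain or loss versus DMSO.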

The target of assay [19] is Heat shock factor protein 1 (Homo sapiens) (UniProt Q00613). The assay is described as follows: ATG_HSE_CIS: Attagene CIS-FACTORIAL HepG2 Assay for human Heat Shock Transcription Factor 1 (HSE) (AID 2282953). To be noted: HepG2 HSE cis-reporter, Attagene RNA transcription; actives raise or lower the signal. The method in brief: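 After a 24 h incubation with test chemical, transfected HepG2 cells were harvested for RNA; reporter transcripts were measured by RT-PCR and capillary electrophoresis. Values reflect gain or loss of signal relative to DMSO.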

Structures are written as SMILES. Active and inactive are the calls of the source. The calls were made as follows: active = hit-call score of the fitted dose curve at least 0.9, where 1 is the maximum; inactive = score below 0.9.

Chain of Hypoxia-inducible factor 1-alpha (Homo sapiens) (Q16665 whole entry, looked up): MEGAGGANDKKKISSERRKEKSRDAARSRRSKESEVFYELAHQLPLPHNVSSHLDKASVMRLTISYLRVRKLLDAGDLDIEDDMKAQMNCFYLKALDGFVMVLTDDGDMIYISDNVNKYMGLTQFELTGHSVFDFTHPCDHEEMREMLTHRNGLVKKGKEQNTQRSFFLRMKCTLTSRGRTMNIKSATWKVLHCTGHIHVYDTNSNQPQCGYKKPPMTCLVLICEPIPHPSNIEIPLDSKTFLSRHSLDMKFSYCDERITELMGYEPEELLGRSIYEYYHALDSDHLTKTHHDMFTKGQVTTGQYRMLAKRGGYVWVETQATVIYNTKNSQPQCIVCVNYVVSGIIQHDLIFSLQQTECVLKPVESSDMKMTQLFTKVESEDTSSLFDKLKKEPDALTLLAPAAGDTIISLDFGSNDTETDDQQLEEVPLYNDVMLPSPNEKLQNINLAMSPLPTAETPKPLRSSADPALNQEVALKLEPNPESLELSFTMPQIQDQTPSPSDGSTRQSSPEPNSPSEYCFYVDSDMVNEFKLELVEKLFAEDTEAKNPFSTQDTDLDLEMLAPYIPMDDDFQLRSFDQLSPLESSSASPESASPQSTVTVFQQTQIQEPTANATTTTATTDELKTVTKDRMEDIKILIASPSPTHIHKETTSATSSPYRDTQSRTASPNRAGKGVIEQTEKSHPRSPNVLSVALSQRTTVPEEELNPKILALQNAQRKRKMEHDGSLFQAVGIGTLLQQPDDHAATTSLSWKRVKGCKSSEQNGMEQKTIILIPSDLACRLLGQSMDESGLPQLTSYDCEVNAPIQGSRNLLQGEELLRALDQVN
Chain of Hepatocyte nuclear factor 3-beta (Homo sapiens) (Q9Y261 whole entry, looked up): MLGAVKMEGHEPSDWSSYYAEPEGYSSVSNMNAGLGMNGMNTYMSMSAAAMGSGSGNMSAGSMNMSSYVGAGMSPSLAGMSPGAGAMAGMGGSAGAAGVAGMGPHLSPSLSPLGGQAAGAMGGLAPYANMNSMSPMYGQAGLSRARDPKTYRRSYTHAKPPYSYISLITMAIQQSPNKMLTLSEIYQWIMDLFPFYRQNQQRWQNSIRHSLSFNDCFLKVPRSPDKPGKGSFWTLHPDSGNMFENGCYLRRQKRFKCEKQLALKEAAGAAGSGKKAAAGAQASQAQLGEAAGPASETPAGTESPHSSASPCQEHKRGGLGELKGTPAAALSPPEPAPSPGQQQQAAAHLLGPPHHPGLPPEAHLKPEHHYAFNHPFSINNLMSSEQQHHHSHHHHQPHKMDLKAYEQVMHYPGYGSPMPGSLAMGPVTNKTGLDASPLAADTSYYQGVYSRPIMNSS
Chain of Hepatocyte nuclear factor 6 (Homo sapiens) (Q9UBC0 whole entry, looked up, the tested form may be a part): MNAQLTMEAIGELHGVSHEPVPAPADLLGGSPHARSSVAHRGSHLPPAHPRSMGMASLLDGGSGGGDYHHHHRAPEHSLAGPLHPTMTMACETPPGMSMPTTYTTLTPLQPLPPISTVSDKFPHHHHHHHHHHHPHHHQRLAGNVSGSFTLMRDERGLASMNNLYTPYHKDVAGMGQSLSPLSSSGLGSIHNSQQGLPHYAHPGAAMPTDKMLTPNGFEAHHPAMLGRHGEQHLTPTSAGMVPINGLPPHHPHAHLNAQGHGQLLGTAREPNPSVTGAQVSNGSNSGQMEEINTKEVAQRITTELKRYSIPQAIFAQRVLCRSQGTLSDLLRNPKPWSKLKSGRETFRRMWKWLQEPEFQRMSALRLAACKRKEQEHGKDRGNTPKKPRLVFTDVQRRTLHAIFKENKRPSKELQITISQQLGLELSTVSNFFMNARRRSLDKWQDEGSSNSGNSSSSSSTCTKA
Chain of Transcription factor E2F1 (Homo sapiens) (Q01094 whole entry, looked up): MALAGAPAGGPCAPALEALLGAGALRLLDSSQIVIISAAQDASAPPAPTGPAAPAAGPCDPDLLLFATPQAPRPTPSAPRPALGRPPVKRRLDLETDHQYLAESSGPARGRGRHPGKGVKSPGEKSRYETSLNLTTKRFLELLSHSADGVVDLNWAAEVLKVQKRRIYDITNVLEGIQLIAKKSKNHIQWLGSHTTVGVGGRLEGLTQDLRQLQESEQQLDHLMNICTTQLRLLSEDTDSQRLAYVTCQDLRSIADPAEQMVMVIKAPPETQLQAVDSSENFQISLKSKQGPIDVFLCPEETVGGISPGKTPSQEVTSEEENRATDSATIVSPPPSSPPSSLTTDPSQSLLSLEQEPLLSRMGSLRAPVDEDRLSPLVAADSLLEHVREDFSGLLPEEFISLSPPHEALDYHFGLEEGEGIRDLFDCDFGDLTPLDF
Chain of Heat shock factor protein 1 (Homo sapiens) (Q00613 whole entry, looked up): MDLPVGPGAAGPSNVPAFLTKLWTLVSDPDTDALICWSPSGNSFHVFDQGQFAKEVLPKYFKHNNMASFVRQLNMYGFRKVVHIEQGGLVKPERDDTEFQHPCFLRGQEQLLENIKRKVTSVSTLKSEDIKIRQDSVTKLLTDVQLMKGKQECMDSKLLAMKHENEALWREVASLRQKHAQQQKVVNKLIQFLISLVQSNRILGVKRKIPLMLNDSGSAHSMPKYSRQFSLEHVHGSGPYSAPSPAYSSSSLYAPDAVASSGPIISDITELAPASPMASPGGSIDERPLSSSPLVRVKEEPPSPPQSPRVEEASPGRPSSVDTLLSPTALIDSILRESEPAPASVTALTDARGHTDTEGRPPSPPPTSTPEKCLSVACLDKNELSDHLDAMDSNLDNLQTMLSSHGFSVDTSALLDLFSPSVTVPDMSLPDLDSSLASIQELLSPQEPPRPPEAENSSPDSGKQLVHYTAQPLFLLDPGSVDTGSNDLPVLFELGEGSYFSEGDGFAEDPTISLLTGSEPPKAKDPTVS

`N#Cc1ccc(C2CCCc3cncn32)cc1` (stereo not given): the compound was called inactive in [1], in assay [2], in assay [3], in assay [4], in assay [6] and in [7]. The outcome in assay [8], in [9], in assay [10], in assay [11], in assay [12] and in [13] was inactive. The compound was classed as inactive in assay [14], in assay [15], in [16] and in assay [17]. The concentration at half-maximal activity (AC50) in assay [5] was 25.4 µM (active).
Take `Cc1c(Cl)cccc1Cl`: the compound was classed as inactive in assay [1], in assay [2], in assay [3], in assay [18], in assay [5] and in assay [6]. Besides, the result in assay [7], in [8], in assay [9], in assay [10], in [11] and in [12] was inactive. Besides, the outcome in assay [13], in [14], in assay [15], in assay [16], in assay [19] and in assay [17] was inactive.
Turning to `CCCCCOC(=O)CCCCC`, the outcome in [1], in assay [2], in assay [3], in [4], in [5] and in assay [6] was inactive. Besides, the compound was called inactive in [7], in assay [8], in [9], in assay [10], in assay [11] and in assay [12]. The outcome in assay [13], in assay [14], in assay [15], in assay [16] and in [17] was inactive.
Consider `C=CCCCCCCCCC=O`, for which the result in assay [1], in [2], in [3], in assay [18], in assay [6] and in assay [7] was inactive. The result in assay [8], in assay [9], in [10], in assay [11], in assay [12] and in assay [13] was inactive. In addition, the compound was classed as inactive in assay [14], in assay [15], in assay [16], in assay [19] and in assay [17]. Also, the AC50 in assay [5] was 88.7 µM (active).
